# Measurements reported in PubChem BioAssay.
# “And” between values parts separate entries of the source, which are not always exact repeats. Identical values can stand only once. The source made the active and inactive calls.
# Legend:
# [1] = system: PRMT1 (protein arginine N-methyltransferase 1); experiment: small molecules binding arginine methyltransferase PRMT1 – biochemical, small-molecule microarray, 635 nm fluorescence, primary screen (AID 1088); conditions: higher = more signal;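 further: binding of Prmt1 protein to compounds spotted on small-molecule microarray slides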
# [2] = growth effects on S. cerevisiae YJM789 – YJM789 clinical isolate, OD600, 24 h, basal, primary screen (AID 1089); conditions: higher = more signal, called active from +8 up or from −8 down;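 further: growth of clinical yeast isolate S. cerevisiae YJM 789 seeded 1000 cells per well; test concentration not given here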
# [3] = S. pombe growth modifiers, basal conditions – strain 972, OD600, 24 h, no modulator, primary screen (AID 1090);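 further: basal condition with compound alone and no growth modifier present; test concentration not given here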; conditions: S. pombe 972 growth, higher = more signal, called active from +8 up or from −8 down
# [4] = budding yeast growth modifiers under rapamycin – strain BY4716, OD600, 96 h, primary screen (AID 1091); further: test concentration not given here; conditions: S. cerevisiae BY4716 + rapamycin, higher = more signal, called active from +8 up or from −8 down
# [5] = biological target: Torsin-1A-interacting protein 2 (Homo sapiens) (UniProt Q8NFQ8); experiment: small molecules binding lysate-expressed LULL1 – cell lysate, human LULL1 lysate, 635/667 nm fluorescence, primary screen (AID 1092); conditions: small-molecule microarray, hLULL1 lysate binding, 635 nm fluorescence; higher = more signal;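 further: probe is lysate of COS7 cells overexpressing human LULL1; score merges per-feature 667 nm fluorescence with signal-to-noise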
# Sequence of Torsin-1A-interacting protein 2 (Homo sapiens) (Q8NFQ8 whole entry, looked up): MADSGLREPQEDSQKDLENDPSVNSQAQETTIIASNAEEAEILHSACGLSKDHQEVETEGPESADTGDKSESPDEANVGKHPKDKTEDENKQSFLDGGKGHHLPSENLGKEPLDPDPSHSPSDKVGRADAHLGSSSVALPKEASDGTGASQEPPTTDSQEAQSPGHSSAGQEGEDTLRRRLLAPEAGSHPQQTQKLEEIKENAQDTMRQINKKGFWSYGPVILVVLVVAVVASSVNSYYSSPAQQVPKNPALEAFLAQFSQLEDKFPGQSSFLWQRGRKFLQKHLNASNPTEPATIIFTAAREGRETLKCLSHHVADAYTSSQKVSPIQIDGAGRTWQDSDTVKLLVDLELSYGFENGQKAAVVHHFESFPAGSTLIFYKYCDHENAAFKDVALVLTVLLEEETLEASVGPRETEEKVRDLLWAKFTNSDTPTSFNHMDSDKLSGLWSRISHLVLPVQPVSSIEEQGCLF
# [6] = optical density change of DRC41 E. coli – strain DRC41, OD650, 24 h, E. coli filamentation project, primary screen (AID 1093);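 further: MC1000 strain lacking acrAB efflux and sulA so SOS filamentation is blocked; test concentration not given here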; conditions: E. coli DRC41 growth, higher = more signal, called active from +8 up or from −8 down
# [7] = probe aLefty2 binding to arrayed compounds – biochemical, biotinylated probe, 635/667 nm fluorescence, primary screen (AID 1094); conditions: small-molecule microarray, higher = more signal;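 further: score merges spot fluorescence near 667 nm with spot signal-to-noise ratio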
# [8] = system: Noggin (protein binding on small-molecule microarray); experiment: small molecules binding Noggin protein – biochemical, 635/667 nm fluorescence, primary screen (AID 1095); conditions: 635 nm fluorescence, higher = more signal;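 further: score merges 667 nm feature fluorescence with signal to noise over triplicate slides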
# [9] = biological target: Neurogenic locus notch homolog protein 3 (Homo sapiens) (UniProt Q9UM47); experiment: small molecules binding NOTCH3 protein – biochemical, 635/667 nm fluorescence, primary screen (AID 1096); conditions: small-molecule microarray, 635 nm fluorescence, higher = more signal
# Sequence of Neurogenic locus notch homolog protein 3 (Homo sapiens) (Q9UM47 whole entry, looked up): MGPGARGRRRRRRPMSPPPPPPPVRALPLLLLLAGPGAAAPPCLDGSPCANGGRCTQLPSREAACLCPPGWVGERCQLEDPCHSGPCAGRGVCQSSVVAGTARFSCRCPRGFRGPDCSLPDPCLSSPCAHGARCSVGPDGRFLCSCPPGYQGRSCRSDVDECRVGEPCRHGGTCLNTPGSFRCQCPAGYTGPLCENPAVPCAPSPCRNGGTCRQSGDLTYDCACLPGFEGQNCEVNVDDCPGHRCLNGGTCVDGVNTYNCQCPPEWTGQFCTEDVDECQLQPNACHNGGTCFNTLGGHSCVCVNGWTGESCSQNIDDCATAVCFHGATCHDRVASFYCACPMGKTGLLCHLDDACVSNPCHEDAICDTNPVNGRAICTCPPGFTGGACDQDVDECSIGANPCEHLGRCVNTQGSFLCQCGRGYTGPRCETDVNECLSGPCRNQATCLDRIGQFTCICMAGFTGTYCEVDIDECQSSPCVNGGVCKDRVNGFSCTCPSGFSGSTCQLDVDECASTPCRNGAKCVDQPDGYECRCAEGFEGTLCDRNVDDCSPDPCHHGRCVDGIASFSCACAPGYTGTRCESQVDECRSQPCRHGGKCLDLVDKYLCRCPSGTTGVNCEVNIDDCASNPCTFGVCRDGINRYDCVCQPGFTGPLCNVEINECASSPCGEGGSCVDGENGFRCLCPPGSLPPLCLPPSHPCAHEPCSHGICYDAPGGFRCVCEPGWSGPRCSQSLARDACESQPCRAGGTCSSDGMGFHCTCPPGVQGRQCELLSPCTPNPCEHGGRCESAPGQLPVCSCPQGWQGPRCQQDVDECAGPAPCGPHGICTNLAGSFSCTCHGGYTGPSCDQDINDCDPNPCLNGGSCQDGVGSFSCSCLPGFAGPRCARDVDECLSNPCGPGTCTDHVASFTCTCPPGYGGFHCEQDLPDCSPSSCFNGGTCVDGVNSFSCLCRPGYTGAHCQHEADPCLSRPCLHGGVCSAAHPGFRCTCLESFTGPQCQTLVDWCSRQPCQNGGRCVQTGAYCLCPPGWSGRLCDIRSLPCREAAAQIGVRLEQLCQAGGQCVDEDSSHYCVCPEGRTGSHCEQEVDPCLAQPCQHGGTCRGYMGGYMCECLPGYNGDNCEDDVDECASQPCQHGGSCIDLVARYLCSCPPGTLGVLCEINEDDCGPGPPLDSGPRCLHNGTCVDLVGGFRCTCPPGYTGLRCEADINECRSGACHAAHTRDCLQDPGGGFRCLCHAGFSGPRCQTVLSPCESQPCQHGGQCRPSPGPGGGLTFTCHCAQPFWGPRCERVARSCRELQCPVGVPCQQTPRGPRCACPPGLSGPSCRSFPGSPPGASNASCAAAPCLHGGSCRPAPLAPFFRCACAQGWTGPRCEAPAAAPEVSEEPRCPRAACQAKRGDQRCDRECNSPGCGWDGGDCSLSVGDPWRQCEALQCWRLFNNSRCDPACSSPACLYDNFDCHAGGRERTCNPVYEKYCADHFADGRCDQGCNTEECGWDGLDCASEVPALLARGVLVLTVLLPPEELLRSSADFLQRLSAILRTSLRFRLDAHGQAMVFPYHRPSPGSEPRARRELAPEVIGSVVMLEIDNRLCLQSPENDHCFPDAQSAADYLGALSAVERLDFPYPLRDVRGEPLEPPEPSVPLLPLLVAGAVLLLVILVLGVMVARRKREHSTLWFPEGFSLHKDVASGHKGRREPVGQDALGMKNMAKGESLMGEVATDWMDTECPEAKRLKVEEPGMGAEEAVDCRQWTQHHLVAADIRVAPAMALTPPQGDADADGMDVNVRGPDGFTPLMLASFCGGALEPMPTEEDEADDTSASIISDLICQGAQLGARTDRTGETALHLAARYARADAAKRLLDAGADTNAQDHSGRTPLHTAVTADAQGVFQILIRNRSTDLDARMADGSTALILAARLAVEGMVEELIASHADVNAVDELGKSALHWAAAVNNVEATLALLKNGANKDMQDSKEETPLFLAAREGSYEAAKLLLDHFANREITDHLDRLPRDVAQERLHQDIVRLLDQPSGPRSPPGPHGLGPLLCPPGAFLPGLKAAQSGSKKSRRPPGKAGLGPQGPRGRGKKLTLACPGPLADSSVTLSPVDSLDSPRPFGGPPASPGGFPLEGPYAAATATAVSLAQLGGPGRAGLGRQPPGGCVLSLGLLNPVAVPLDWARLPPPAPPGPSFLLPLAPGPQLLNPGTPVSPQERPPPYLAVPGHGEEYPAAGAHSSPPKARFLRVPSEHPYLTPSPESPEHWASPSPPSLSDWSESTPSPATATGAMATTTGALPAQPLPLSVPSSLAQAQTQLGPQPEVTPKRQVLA
# [10] = probe aEGFR binding to arrayed compounds – biochemical, biotinylated probe, 635/667 nm fluorescence, primary screen (AID 1097); conditions: small-molecule microarray, higher = more signal;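 further: probe is a biotinylated anti-EGFR antibody binding compounds printed on slides; score combines fluorescence near 667 nm and signal to noise of each spot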
# [11] = system: Plasmodium falciparum Sir2 (PF13_0152, Sir2A); experiment: Plasmodium falciparum Sir2A binding compounds – biochemical, small-molecule microarray, 635 nm fluorescence, primary screen (AID 1098); conditions: fluorescence 635 nm, higher = more signal;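 further: score merges spot fluorescence intensity with its signal-to-noise ratio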
# [12] = probe aDKK1 binding to arrayed compounds – biochemical, biotinylated probe, 635/667 nm fluorescence, primary screen (AID 1099); conditions: small-molecule microarray, higher = more signal;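 further: score merges 667nm spot fluorescence with signal to noise across triplicate slides; reference of the scale not given here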
# [13] = probe aCHRDL2 binding to arrayed compounds – biochemical, biotinylated probe, 635/667 nm fluorescence, primary screen (AID 1100); conditions: small-molecule microarray, higher = more signal
# [14] = change in splice reporter luminescence, either direction, cell-based, HEK293, spliceosome inhibition project, primary screen (AID 1101); conditions: HEK293 splicing luciferase reporter, 24 h, higher = more signal, called active from +8 up or from −8 down;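 further: HEK293 cells carrying a splicing-competent luciferase reporter gene; test concentration not given here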
# [15] = biological target: Fibroblast growth factor 10 (Homo sapiens) (UniProt O15520); experiment: compounds binding fibroblast growth factor 10 – biochemical, small-molecule microarray, 635 nm fluorescence, primary screen (AID 1102); conditions: FGF10 binding, fluorescence 635 nm, higher = more signal
# Sequence of Fibroblast growth factor 10 (Homo sapiens) (O15520 whole entry, looked up): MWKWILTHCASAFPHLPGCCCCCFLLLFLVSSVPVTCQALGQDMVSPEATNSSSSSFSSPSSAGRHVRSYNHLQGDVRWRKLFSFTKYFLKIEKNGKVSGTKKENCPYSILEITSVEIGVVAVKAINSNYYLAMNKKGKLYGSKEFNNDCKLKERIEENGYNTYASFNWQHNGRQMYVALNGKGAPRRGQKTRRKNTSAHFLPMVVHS
# [16] = system: glycogen synthase kinase-3 (GSK3A per assay name; protocol says GSK3B); experiment: compounds binding glycogen synthase kinase-3 – biochemical, small-molecule microarray, 635 nm fluorescence, GSK3A, primary screen (AID 1103); conditions: fluorescence 635 nm, higher = more signal; further: the record names both GSK3A and GSK3B
# [17] = biological target: Epidermal growth factor receptor (Homo sapiens) (UniProt P00533); experiment: compounds binding epidermal growth factor receptor – biochemical, small-molecule microarray, 635 nm fluorescence, primary screen (AID 1104); conditions: EGFR binding, higher = more signal;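 further: score merges 667 nm emission intensity with spot signal to noise over triplicate slides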
# Sequence of Epidermal growth factor receptor (Homo sapiens) (P00533 whole entry, looked up): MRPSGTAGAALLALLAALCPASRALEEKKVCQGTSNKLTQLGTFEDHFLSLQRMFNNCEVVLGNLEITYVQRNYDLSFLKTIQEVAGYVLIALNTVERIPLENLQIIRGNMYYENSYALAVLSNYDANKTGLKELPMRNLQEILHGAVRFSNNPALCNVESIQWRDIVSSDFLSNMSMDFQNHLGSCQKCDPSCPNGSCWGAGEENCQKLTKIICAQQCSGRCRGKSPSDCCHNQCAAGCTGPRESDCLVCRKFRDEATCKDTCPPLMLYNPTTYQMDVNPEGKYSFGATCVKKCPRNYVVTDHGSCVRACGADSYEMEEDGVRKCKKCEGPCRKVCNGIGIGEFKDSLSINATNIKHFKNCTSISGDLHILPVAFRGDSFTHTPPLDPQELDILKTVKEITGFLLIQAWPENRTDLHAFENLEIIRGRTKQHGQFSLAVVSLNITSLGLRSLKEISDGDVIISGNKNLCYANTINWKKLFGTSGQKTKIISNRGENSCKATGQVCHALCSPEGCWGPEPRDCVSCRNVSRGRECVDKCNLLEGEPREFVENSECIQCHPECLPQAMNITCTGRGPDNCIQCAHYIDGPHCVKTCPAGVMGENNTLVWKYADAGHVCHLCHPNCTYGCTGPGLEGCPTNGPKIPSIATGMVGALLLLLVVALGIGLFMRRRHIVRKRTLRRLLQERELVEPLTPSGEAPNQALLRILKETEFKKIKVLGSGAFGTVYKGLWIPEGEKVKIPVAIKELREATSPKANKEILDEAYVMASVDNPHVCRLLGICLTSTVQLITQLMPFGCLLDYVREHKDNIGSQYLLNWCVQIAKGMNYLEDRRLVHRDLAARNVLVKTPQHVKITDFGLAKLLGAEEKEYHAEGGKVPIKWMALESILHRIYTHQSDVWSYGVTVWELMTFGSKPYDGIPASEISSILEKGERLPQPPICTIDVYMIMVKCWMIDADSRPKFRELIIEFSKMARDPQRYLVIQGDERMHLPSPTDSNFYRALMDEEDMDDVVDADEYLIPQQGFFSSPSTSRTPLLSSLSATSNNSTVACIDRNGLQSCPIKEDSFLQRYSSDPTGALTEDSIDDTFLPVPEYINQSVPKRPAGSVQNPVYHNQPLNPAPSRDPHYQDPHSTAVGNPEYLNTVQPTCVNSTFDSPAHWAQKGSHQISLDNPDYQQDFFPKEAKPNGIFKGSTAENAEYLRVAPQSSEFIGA
# [18] = biological target: Follistatin-related protein 3 (Homo sapiens) (UniProt O95633); experiment: compounds binding follistatin-related protein 3 – biochemical, small-molecule microarray, 635 nm fluorescence, primary screen (AID 1105); conditions: FSTL3 binding, higher = more signal;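 further: score merges emission near 667 nm and signal to noise per printed spot across three slides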
# Sequence of Follistatin-related protein 3 (Homo sapiens) (O95633 whole entry, looked up): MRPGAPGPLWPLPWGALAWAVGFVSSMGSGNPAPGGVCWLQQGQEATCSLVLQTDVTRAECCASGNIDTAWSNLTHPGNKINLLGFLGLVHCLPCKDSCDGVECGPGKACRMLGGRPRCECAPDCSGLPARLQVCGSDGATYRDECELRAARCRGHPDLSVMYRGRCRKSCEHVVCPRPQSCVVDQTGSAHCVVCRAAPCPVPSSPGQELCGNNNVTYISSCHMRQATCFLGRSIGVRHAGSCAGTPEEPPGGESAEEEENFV
# [19] = biological target: Dickkopf-related protein 1 (Homo sapiens) (UniProt O94907); experiment: small molecules binding DKK1 protein – biochemical, small-molecule microarray, 635 nm fluorescence scan, primary screen (AID 1106); conditions: higher = more signal;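 further: score merges emission near 667 nm with signal to noise over three replicate slides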
# Sequence of Dickkopf-related protein 1 (Homo sapiens) (O94907 whole entry, looked up): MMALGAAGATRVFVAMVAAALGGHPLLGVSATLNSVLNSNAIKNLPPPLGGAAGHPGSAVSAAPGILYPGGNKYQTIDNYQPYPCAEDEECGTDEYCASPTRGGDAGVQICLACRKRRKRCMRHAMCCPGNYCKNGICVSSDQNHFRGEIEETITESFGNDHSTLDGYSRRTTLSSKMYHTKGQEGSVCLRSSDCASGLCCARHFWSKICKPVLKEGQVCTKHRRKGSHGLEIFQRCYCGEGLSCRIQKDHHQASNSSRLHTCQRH
# [20] = system: Inhibin beta A chain (activin A); experiment: small molecules binding activin A – biochemical, small-molecule microarray, 635 nm fluorescence scan, primary screen (AID 1107); conditions: INHBA, higher = more signal;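 further: mouse activin A protein probed at 4.33 µg/mL on printed slides; score merges bound-protein fluorescence near 667 nm with spot signal-to-noise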
Compound,composite z-score [1],z-score [2],z-score [3],z-score [4],composite z-score [5],z-score [6],composite z-score [7],composite z-score [8],composite z-score [9],composite z-score [10],composite z-score [11],composite z-score [12],composite z-score [13],z-score [14],composite z-score [15],composite z-score [16],composite z-score [17],composite z-score [18],composite z-score [19],composite z-score [20]
CCCNC(=O)OC[C@H]1O[C@H](CCON=C(C)CCN2CCc3nc(-c4ccccc4)c(-c4ccccc4)cc3C2)C=C[C@@H]1Oc1ccc(OC)cc1,0.497,1.12 (inactive),-0.724 (inactive),-3.57 (inactive),1.04,0.385 (inactive),-0.0638,0.553,-0.105,0.0321,0.274,-0.128,-0.155,-0.0345 (inactive),0.0705,-0.0859,0.0142,0.254,0.431,0.67
CO[C@@H]1COC(=O)[C@H](Cc2ccccc2)NC(=O)CC=C[C@@H](C)[C@H](OC)COC(=O)[C@@H](C)NC(=O)CC=C[C@H]1C,1.53 and 1.15,-0.706 (inactive) and -0.356 (inactive),-1.71 (inactive) and -1.2 (inactive),-0.916 (inactive) and -0.753 (inactive),0.469 and -0.0887,-0.0559 (inactive) and 0.361 (inactive),-0.217 and -0.393,1.45 and 1.06,1.07 and 0.862,-0.0616 and -0.0438,1.58 and 0.899,-0.447 and -0.987,-1.06 and -1.37,-1.14 (inactive) and -1.29 (inactive),0.497 and 0.956,1.07 and 0.496,0.882 and 0.64,1.29 and 0.876,0.696 and 1.67,1.42 and 0.336
C=C[C@@H](C)[C@H](O)c1ccc(O)c2ccccc12,0.849 and -0.813,-0.647 (inactive) and -0.84 (inactive),-7.96 (inactive) and -7.6 (inactive),3.63 (inactive) and 2.2 (inactive),1.26 and 0.149,1.32 (inactive) and 0.1 (inactive),-0.254 and -0.233,0.753 and -0.896,-0.0801 and -1.72,-0.244 and -0.399,1.09 and 0.905,-0.493 and -0.379,-0.289 and 0.255,0.126 (inactive) and 0.292 (inactive),-0.309 and -0.862,-0.347 and -0.958,0.617 and -0.987,0.294 and -0.579,0.481 and -0.33,1.53 and 1.13
C[N+](C)(C)CCCCNC(=O)[C@H]1C[C@H]2C(=O)N[C@@H](CCCC[N+](C)(C)C)C(=O)N2[C@H]1c1cccc(OCCO)c1,1.04 and 1.57,-0.604 (inactive) and -0.504 (inactive),-0.0107 (inactive) and -0.805 (inactive),-1.88 (inactive) and -1.81 (inactive),2.58 and 1.78,-0.351 (inactive) and -0.201 (inactive),-0.121 and -0.0153,1.89 and 1.75,0.914 and 1.1,0.0614 and 0.22,1.82 and 1.11,-0.171 and 0.256,-0.537 and -0.421,0.00747 (inactive) and -0.387 (inactive),1.51 and 1.39,0.0299 and 1.1,0.622 and 1.27,1.45 and 1.51,1.44 and 1.81,0.282 and 0.696
